The source of these data is PubChem BioAssay (NCATS).

Molecules are shown by their SMILES. Unmarked numbers belong to inactive results. The call rests on the fitted dose curve; in most records, active means well fitted curve in the direction sought with a large enough effect; inconclusive means small, poorly fitted or top-dose-only effect, or effect the other way, or another doubt; inactive means no such curve, though single readings can be large or run the other way.

The nature of this test: qHTS of Nrf2 Activators: LOPAC Validation (AID 624149). Further: 0% is about no effect. As to conditions: Nrf2/ARE reporter cell assay; series mostly up to 46.1 µM; activation: at the top concentration. The text has this:
Many diseases have some form of oxidative stress injury and ties to inflammation, causing a host of problems for the patient. The antioxidant response element (ARE) plays an important role in alleviating the harmful effects of oxidative stress. The antioxidant response element (ARE) is a transcriptional regulatory element involved in the activation of genes coding for a number of antioxidant proteins and detoxifying enzymes. These enzymes work in concert to protect tissues from oxidative insults and chemical toxicities in human hepatocytes and immune cells. The protective effects of ARE activation are primarily triggered through Nrf2 (NF-E2-related factor) binding to and activating AREs. It is known that Nrf2 controls the production of over 250 antioxidant and detoxification proteins (Hu et al., 2006), thereby protecting tissues by increasing cellular antioxidant content and suppressing inflammatory signaling pathways. The transcription factor Nrf2 is a central link between oxidative chemicals, such as phenolic antioxidants and electrophilic compounds, and the activation of ARE. Nrf2 levels are constitutively low as a consequence of its interaction with Keap1, which targets its degradation (Zipper and Mulcahy, 2002). Electrophiles react with key cysteine residues in Keap1, releasing Nrf2 and allowing its translocation to the nucleus. Once within the nucleus, Nrf2 complexes with coactivators such as p300, and binds to the AREs to induce gene transcription of cytoprotective enzymes, resulting in the prevention of toxicity. Activation of Nrf2 protects tissues by increasing cellular antioxidant content and suppressing inflammatory signaling pathways. Identifying novel and potent Nrf2 activators by using the AREc32 cell line to detect ARE activation by small molecules will lead to the identification and development of probes to study protective pathways in multiple tissues. These specific probes are essential to study the ARE pathway, and eventually to determine whether this pathway does activate genes that could protect against a host of diseases, including cardiovascular diseases, obesity, diabetes, Alzheimer's, and Parkinson's disease.
This project's aim is to identify novel and potent Nrf2 activators by using the AREc32 cell line to detect ARE activation by small molecules, which will lead to the identification and development of probes to study the ARE pathway.
NIH Chemical Genomics Center [NCGC]
NIH Molecular Libraries Probe Centers Network [MLPCN]
Assay Submitter (PI): Curtis Klaassen, University of Kansas Medical Center
5 uL of 1000 cells/well of AREc32_Fluc cells are seeded into 1536-well plate in OPTI-MEM medium with 5% FBS. The plates are incubated overnight at 37 deg C with 5% CO2. Then through pin tool transfer, 23 nL of compounds are added to each well before a 24 hr incubation at 37 deg C with 5% CO2. After the addition of 2.5 uL of Steady-Glo. the plates are kept at RT for 30 min, before they are read on the ViewLux
(In general: In qHTS, concentration-response curves come from the screen itself.)
With `O=c1c(O)c(-c2cc(O)c(O)c(O)c2)oc2cc(O)cc(O)c12`, the “activation” value is 8.48%.

As to `Cc1c(OCC(F)(F)F)ccnc1CS(=O)c1nc2ccccc2[nH]1` (stereo unspecified), the “activation” value is 11.7%. For `COc1ccccc1N1CCN(CCN(C(=O)C2CCCCC2)c2ccccn2)CC1`, the “activation” value is -2.59%. For `COc1cc2nc(N3CCN(C(=O)C4CCCO4)CC3)nc(N)c2cc1OC` (stereo unspecified), the “activation” value is -1.71%.

Take `Oc1ccc2ccccc2c1SSc1c(O)ccc2ccccc12`: the “activation” value is 7.02%. With `Nc1ccn([C@@H]2O[C@H](CO)[C@@H](O)C2O)c(=O)n1` (stereo partly specified), the “activation” value was -0.603%. For `COc1cc2c(cc1OC)C1CC(=O)C(CC(C)C)CN1CC2` (stereo unspecified) the value was -2.07%; for `Nc1nc(OCc2ccccc2)c2[nH]cnc2n1`, 3.04%. As to `CC(C)c1ccc2c(c1)c(SC(C)(C)C)c(CC(C)(C)C(=O)O)n2Cc1ccc(Cl)cc1`, the “activation” value is -1.79%. The result for `O=C(CCc1ccc(O)cc1)c1c(O)cc(O)cc1O` reads -1.97%; that for `CC(=O)N1CCN(c2ccc(OC[C@H]3CO[C@](Cn4ccnc4)(c4ccc(Cl)cc4Cl)O3)cc2)CC1`, 1.12%; that for `O=c1cc(N2CCOCC2)oc2c(-c3ccccc3)cccc12`, -1.2%. In the case of `Nc1nc(N)c(N=O)c(OCC2CCCCC2)n1`, the “activation” value is 0.994%. The result for `O=c1ccc2ccc(O)c(O)c2o1` reads -1.07%. The result for `COc1ccc2cc([C@H](C)C(=O)O)ccc2c1` reads 0.176%; that for `O=c1c(O)c(-c2ccc(O)cc2O)oc2cc(O)cc(O)c12`, -2.33%; that for `O=C(c1ccccc1)c1ccc2n1CCC2C(=O)O` (stereo unspecified), -2.03%. For `OC(CN1CCN(c2cccc(Cl)c2)CC1)C(c1ccccc1)c1ccccc1` (stereo unspecified) the value was -1.75%.

With `O=C(O)c1cccnc1Nc1cccc(C(F)(F)F)c1`, the “activation” value was -1.53%.

As to `CN(C)CCCC1(c2ccc(F)cc2)OCc2cc(C#N)ccc21` (stereo unspecified), the “activation” value was -1.99%. With `CCOC(=O)C(C)Oc1cccc2c(=O)n(CC(=O)Nc3ccc4c(c3)OCCO4)ccc12` (stereo unspecified), the “activation” value was -1.6%. Take `CC1(C)NC(=O)N(c2ccc([N+](=O)[O-])c(C(F)(F)F)c2)C1=O`: the “activation” value is -1.92%. On to `O=C1c2c(O)cc(O)cc2OC(c2ccc(O)c(O)c2)C1O` (stereo unspecified), for which the “activation” value is 4.57%. As to `O=C1c2ccccc2-c2n[nH]c3cccc1c23`, the “activation” value is -0.588%. With `C[C@H](Cc1ccc(O)c(O)c1)[C@@H](C)Cc1ccc(O)c(O)c1`, the “activation” value is 22.2%. For `C[C@@H](N)C1CCC(C(=O)Nc2ccncc2)CC1` (stereo partly specified) the value was 1.05%; for `CC1(C)C(=O)N(CCN2CCC(C(=O)c3ccc(F)cc3)CC2)c2ccccc21`, 8.32%.

Turning to `Cc1cc(O)c2c(c1)C(=O)c1cc(O)cc(O)c1C2=O`, the “activation” value is 16%. For `CNC[C@H](O)c1ccc(O)c(O)c1` the value was -2.22%; for `O=C1NC(=O)C(c2ccccc2[N+](=O)[O-])=C1Nc1ccc(O)c(Cl)c1`, 6.57%; for `CC(=O)O[C@H]1C(=O)[C@@]2(C)C([C@H](OC(=O)c3ccccc3)[C@]3(O)C[C@H](OC(=O)[C@H](O)[C@@H](NC(=O)c4ccccc4)c4ccccc4)C(C)=C1C3(C)C)[C@]1(OC(C)=O)CO[C@@H]1C[C@@H]2O` (stereo partly specified), -2.64%.

On to `NCCCCNCCCN`, for which the “activation” value is 3.76%. As for `NNc1nncc2ccccc12`, the “activation” value is 5.7%. For `NC(=NCc1ccccc1)NC(=O)c1nc(Cl)c(N)nc1N` the value was 1.32%.

On to `O=Nc1c(-c2c(O)[nH]c3cc(Br)ccc23)[nH]c2ccccc12`, for which the “activation” value is -3.37%. For `Oc1ccc(-c2nc(-c3ccc(F)cc3)c(-c3ccncc3)[nH]2)cc1` the value was 0.775%.
